Screens as filed in PubChem BioAssay.
HCT116 PTEN-null = suppresses growth of cells with PTEN deletion; HCT116 PTEN-null viability, CellTiter-Glo, 60 h; stronger effect = lower value; 1.2% of 140,000 active; viability, % at 10 µM;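 active = viability at or below a set limit, 4 SD under the median of all tested compounds, cut at about 3.7% in these data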;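 also: PTEN knockout HCT116 line with beta catenin targeted HCT116 as companion control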
Insulin prom inh = TRM-6 insulin promoter activity inhibition; AID 1273; TRM-6 cells (human fetal islet line), insulin promoter-eGFP reporter, imaging; reporter expression induced with tamoxifen; 0.9% of 130,000 active; inhibition, % at 2 µM;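 active = inhibition above the mean plus 3 SD, with well images judged a real hit on visual review, cut at about 60% in these data, passing the limit was not always enough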
ROMK primary = modulates human ROMK potassium channel activity; 2% of 130,000 active; Tet-inducible ROMK, thallium flux fluorescence; actives lie on both sides; P48048; B-score at 10 µM;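 active = signal ratio slope over the read window, or its plate-corrected B-score, at least 3 SD from the plate mean, either direction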;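 also: B-score of the F/F0 ratio slope over 7 to 12 s after thallium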
Lmaj promast = Leishmania major promastigote growth inhibition; Leishmania major promastigotes, resazurin fluorescence viability; inhibition, % at 10 µM; 9% of 200,000 active; in the data active = inhibition above about 50%;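 also: promastigotes grown with compound for 44 hours at 28 °C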
bCat KO growth = beta-catenin-lacking colon tumor cell growth suppression | HCT116 beta-catenin knockout viability, CellTiter-Glo, 60 h; stronger effect = lower value | 1.5% of 140,000 active | AID 818 | viability, % at 10 µM;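 active = viability at or under a set limit, the compound median less 4 SD, cut at about 6% in these data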
p97 ATPase inh = inhibitors of human p97 ATPase. P55072. recombinant p97 ATPase, Kinase-Glo ATP luminescence, 3 h. inhibition, % at 8 µM. 0.42% of 220,000 active. AID 1481; in the data active = inhibition above about 15%
Target sequence (P55072 whole entry, looked up): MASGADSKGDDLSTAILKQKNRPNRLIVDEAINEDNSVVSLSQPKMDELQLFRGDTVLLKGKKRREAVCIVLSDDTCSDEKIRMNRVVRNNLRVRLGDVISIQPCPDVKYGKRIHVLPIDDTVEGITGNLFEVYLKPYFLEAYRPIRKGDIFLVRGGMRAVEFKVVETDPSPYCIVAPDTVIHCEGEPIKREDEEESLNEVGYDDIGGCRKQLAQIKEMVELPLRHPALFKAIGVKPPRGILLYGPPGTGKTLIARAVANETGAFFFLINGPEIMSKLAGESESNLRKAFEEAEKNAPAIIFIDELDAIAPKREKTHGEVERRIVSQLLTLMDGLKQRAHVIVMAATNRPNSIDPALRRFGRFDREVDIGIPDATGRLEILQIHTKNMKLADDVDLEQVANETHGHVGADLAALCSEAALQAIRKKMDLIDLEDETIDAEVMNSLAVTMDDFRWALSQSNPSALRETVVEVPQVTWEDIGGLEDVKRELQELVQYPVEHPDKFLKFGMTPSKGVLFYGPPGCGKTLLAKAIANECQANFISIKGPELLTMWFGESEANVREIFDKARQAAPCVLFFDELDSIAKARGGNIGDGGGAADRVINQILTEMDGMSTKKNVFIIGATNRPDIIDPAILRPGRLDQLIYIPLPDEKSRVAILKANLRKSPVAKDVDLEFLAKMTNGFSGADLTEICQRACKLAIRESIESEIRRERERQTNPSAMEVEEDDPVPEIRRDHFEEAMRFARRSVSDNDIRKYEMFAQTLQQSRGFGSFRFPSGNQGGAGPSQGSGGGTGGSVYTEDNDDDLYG
Lmaj promast 1uM = blocks Leishmania major promastigote growth at 1 uM, repeat screen | 13% of 1,100 active | L. major promastigote growth, resazurin fluorescence, 48 h | AID 1258 | inhibition, % at 1 µM | shares compounds with Lmaj promast;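 active = inhibition above about 50% in both repeat tests, limit read from the data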
Numbers stand for hits; – = inactive; · = no result shown. The list is not random: actives were taken first. Their share in the collection is about 10%.

SMILES	HCT116 PTEN-null	Insulin prom inh	ROMK primary	Lmaj promast	bCat KO growth	p97 ATPase inh	Lmaj promast 1uM
CC(C)CCC(C)N=Cc1c(O)n(Cc2ccccc2)c(=O)c2ccccc12 (centres undefined)	–	–	·	61.7	–	–	–
CCCCC(=O)NN(C)c1nc(-c2ccccc2)nnc1C(F)(F)F	–	–	·	–	–	–	·
CC(=O)OC1C(N2CCCCC2)c2c(ccc(/C=C/C(=O)N3CCCCC3)c2O)OC1(C)C (centres undefined)	·	·	–	73	·	–	–
COc1ccc(CN2C(=O)CSC2c2ccccn2)cc1 (centres undefined)	·	·	·	·	·	–	·
CNC(=S)N1CCc2cc(OC)c(OC)cc2C1	·	·	·	·	·	–	·
CCC(C)NC(=O)CNC(=S)N(Cc1ccccc1)Cc1cccnc1 (centres undefined)	–	–	–	75.4	–	–	–
NCCCCCc1nnc(SCc2cccc(Cl)c2)o1	–	·	–	98	–	–	–
Cc1cc(/C=N/n2cnnc2)c(C)n1-c1cccc(Cl)c1	–	–	·	85	–	–	–
COc1ccccc1CCc1nnc(CCC(=O)NC(C)Cn2nc(C)cc2C)o1 (centres undefined)	·	–	–	–	·	–	·
CCOc1ccc(Oc2ccc(C(F)(F)F)cc2N)cc1	–	–	–	51	–	–	–
CCOc1ccc(/C=C/C(=O)Nc2ccc3[nH]c(=O)[nH]c3c2)cc1	–	–	–	–	–	–	·
CCOC(=O)c1nnn(-c2nonc2-n2cccc2)c1CCl	–	–	·	99.8	–	–	57.4
CCCc1nc2ccccc2c(C(=O)OC(C)C(=O)NCc2ccc3c(c2)OCO3)c1CC (centres undefined)	–	–	·	–	–	–	·
O=[N+]([O-])c1cccc(/C([O-])=C(/C(=S)Nc2ccccc2)[n+]2ccccc2)c1	–	–	–	–	–	–	·
O=C(NC(=S)N1CCN(C(c2ccccc2)c2ccccc2)CC1)c1ccc(S(=O)(=O)N2CCOCC2)cc1	–	–	–	99	–	–	–
Cc1nc(Oc2ccccc2)c2ccccc2n1	–	–	–	56.6	–	–	–
O=C(O)c1cc2c(s1)-c1ccccc1CC2	–	–	–	53	–	–	–
Cc1ccccc1OCCCC(=O)NCc1ccco1	–	–	·	–	–	–	·
Cn1nc(C(=O)OCC(=O)Nc2cccc(S(=O)(=O)N3CCCC3)c2)c2ccccc2c1=O	·	·	·	·	·	–	·
O=C(Nc1nc(-c2cccc([N+](=O)[O-])c2)cs1)C(c1ccccc1)c1ccccc1	–	–	·	59	–	–	–
O=[N+]([O-])c1cc(Cl)ccc1-c1nc(-c2ccccc2)no1	–	–	–	89.5	–	–	–
Cc1ccc(NC(=O)c2ccc(Br)o2)cc1S(=O)(=O)N(C)C	·	–	–	59.7	·	–	–
O=C(c1cccs1)N1CCc2c([nH]c3ccccc23)C1c1ccccn1 (centres undefined)	·	·	–	–	·	–	·
Cc1cc(C)c(C(=O)c2ccc(C(=O)N(C(C)C)C(C)C)cc2)c(C)c1	–	·	–	85.5	–	–	–
O=C(OCc1ccccc1)c1cn(-c2ccccc2)nc1-c1ccncc1	–	–	·	68.6	–	–	–
SMILES	HCT116 PTEN-null	Insulin prom inh	ROMK primary	Lmaj promast	bCat KO growth	p97 ATPase inh	Lmaj promast 1uM
CCC(C)(c1nnnn1-c1c(C)cccc1C)N(N=O)c1ccccc1Cl (centres undefined)	–	·	·	100	–	–	95
CCCCCCCc1c(O)nc(SCC(=O)O)[nH]c1=O	·	·	–	·	·	–	·
Cc1ccc(C(=O)NCCc2ccccn2)cc1S(=O)(=O)N1CCOCC1	·	·	·	·	·	–	·
CCOC(=O)c1nnn(-c2nonc2N)c1COc1c(C=O)cccc1OC	–	–	·	98.0	–	–	–
CCOC(=O)c1c(-c2ccc(F)cc2)csc1NC(=O)CCN1CCOCC1	–	·	·	93	–	–	77
COc1cc2c(cc1OC)C(c1cccs1)N(C(=O)c1cccc(S(=O)(=O)N(C)C)c1)CC2 (centres undefined)	·	·	·	·	·	–	·
Cc1nnc(SCC(=O)NC23CC4CC(CC(C4)C2)C3)s1	·	·	–	–	·	–	·
CCc1ccc(/C=C/c2c[nH]c3ccccc23)[n+](CC)c1	–	–	–	100	–	–	–
COc1cc(C=O)c(Br)cc1OCC(=O)NCCc1ccccc1	·	–	–	–	·	–	·
Cc1ccc(C2C(C#N)=C(N)N(N(C)C)C3=C2C(=O)CCC3)cc1 (centres undefined)	–	–	–	–	–	–	·
